From PubChem BioAssay (NCATS)
Results filed as inconclusive are left out. Where a call stands in place of a potency, no number is given. Active and inactive are the calls of the source. Calls follow the shape of the dose curve; as a rule, active = well fitted inhibition curve with a large enough effect; inconclusive = small, poorly fitted or top-dose-only effect; inactive = flat fitted curve, though single readings scatter.

Each compound was assayed on CP238 (assay: qHTS profiling for inhibitors of Plasmodium falciparum proliferation (AID 504749; also: nearly all actives have a fitted effect of over 60% in size)). Conditions: P. falciparum in erythrocytes, SYBR Green DNA, 72 h; series mostly up to 28.7 µM.
Procedure, shortened: (§1)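 Parasite proliferation within erythrocytes, 72 h exposure. Endpoint: SYBR Green I fluorescence after overnight lysis at room temperature. Controls: 0.29 uM artemisinin, DMSO.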
Potency is read from the fitted curve at half-maximal effect.

SMILES	Potency
C[C@@H](Cc1ccccc1)NCCC(c1ccccc1)c1ccccc1	inactive
CCN(CC)C(=O)/C(Cl)=C(\C)OP(=O)(OC)OC	inactive
CNC(=O)Oc1ccccc1C(=O)Nc1ccccc1	inactive
CCC1C(C)=NN=C(c2ccc(OC)c(OC)c2)c2cc(OC)c(OC)cc21 (configuration not stated)	inactive
C=CCN=C=S	inactive
CCC1(c2ccccc2)C(=O)NC(=O)N(C)C1=O (configuration not stated)	inactive
CC(N)Cc1ccc(O)cc1 (configuration not stated)	inactive
CCOc1ccc2c3c1O[C@H]1[C@@H](O)C=C[C@H]4[C@@H](C2)N(C)CC[C@@]341	inactive
C[C@H]1CCC[C@H](O)CCCCCc2cc(O)cc(O)c2C(=O)O1	inactive
O=[N+]([O-])c1ccccc1	inactive
Oc1cc(Cl)c(Cl)cc1Cl	inactive
C/C(=C\c1csc(C)n1)[C@@H]1C[C@@H]2O[C@]2(C)CCC[C@H](C)[C@H](O)[C@@H](C)C(=O)C(C)(C)[C@@H](O)CC(=O)O1	0.0032 µM (active)
O[C@H]1[C@H]2[C@H](O)CCCN2C[C@H]1O	inactive
O=c1[nH]c(=O)n(Cl)c(=O)n1Cl	inactive
CNC1(c2ccccc2Cl)CCCCC1=O (configuration not stated)	inactive
O=C(NCNC(=O)NC1C(=O)NC(=O)N1CO)NC1C(=O)NC(=O)N1CO (configuration not stated)	inactive

SMILES	Potency
[Cl-].[Cl-].[Hg+2]	10 µM (active)
CNC(=O)OCC[N+](C)(C)C	inactive
CCCN1CCCC2Cc3[nH]ncc3CC21 (configuration not stated)	inactive
Oc1cccc[c]1[Hg][Cl]	11.2 µM (active)
CCC1(c2ccccc2)C(=O)NC(=O)NC1=O	inactive
c1csc(C2(N3CCCCC3)CCCCC2)c1	inactive
C=CCC1(C(C)CCC)C(=O)N=C(S)NC1=O (configuration not stated)	inactive
COc1ccc2c3c1O[C@H]1C(=O)CC[C@H]4[C@@H](C2)N(C)CC[C@]314	inactive
CN1C2CCC1CC(OC(c1ccccc1)c1ccc(Cl)cc1)C2 (configuration not stated)	10 µM (active)
C[C@]12CCC(=O)C[C@@H]1CC[C@@H]1[C@@H]2CC[C@]2(C)[C@@H](O)CC[C@@H]12	inactive
c1cc2c(c(NC3=NCCN3)c1)CCCC2	inactive
F/C(COc1ccc2c(c1)[nH]c1ccccc12)=C1/CN2CCC1CC2	11.2 µM (active)
CCOP(=O)(OCC)O/C(=C/Cl)c1ccc(Cl)cc1Cl	inactive
[O]=[Cr](=[O])([OH])[O][Cr](=[O])(=[O])[OH]	inactive
Clc1ccccc1Cl	inactive
C=CCN(C1=NCCN1)c1c(Cl)cccc1Cl	inactive

What follows are compounds tested on CP247 in the same assay as above. Conditions: P. falciparum in erythrocytes, SYBR Green DNA, 72 h; series mostly up to 28.7 µM.
Procedure, shortened: as §1

SMILES	Potency
CCN(CC)C(=O)/C(Cl)=C(\C)OP(=O)(OC)OC	inactive
CCC1C(C)=NN=C(c2ccc(OC)c(OC)c2)c2cc(OC)c(OC)cc21 (configuration not stated)	inactive
C=CCN=C=S	inactive
N#CC(C#N)=Cc1cc(O)c(O)c(O)c1	8.91 µM (active)
COc1ccc2c(c1OC)C(=O)OC2C1c2cc3c(cc2CCN1C)OCO3 (configuration not stated)	inactive
CCC1(c2ccccc2)C(=O)NC(=O)N(C)C1=O (configuration not stated)	inactive
CC(N)Cc1ccc(O)cc1 (configuration not stated)	inactive
CCOc1ccc2c3c1O[C@H]1[C@@H](O)C=C[C@H]4[C@@H](C2)N(C)CC[C@@]341	inactive
C[C@H]1CCC[C@H](O)CCCCCc2cc(O)cc(O)c2C(=O)O1	inactive
O=[N+]([O-])c1ccccc1	inactive
Oc1cc(Cl)c(Cl)cc1Cl	inactive
C/C(=C\c1csc(C)n1)[C@@H]1C[C@@H]2O[C@]2(C)CCC[C@H](C)[C@H](O)[C@@H](C)C(=O)C(C)(C)[C@@H](O)CC(=O)O1	0.0028 µM (active)
O[C@H]1[C@H]2[C@H](O)CCCN2C[C@H]1O	inactive
O=c1[nH]c(=O)n(Cl)c(=O)n1Cl	inactive
CNC1(c2ccccc2Cl)CCCCC1=O (configuration not stated)	inactive
O=C(NCNC(=O)NC1C(=O)NC(=O)N1CO)NC1C(=O)NC(=O)N1CO (configuration not stated)	inactive
CNC(=O)OCC[N+](C)(C)C	inactive
CCCN1CCCC2Cc3[nH]ncc3CC21 (configuration not stated)	inactive
c1ccc(C2(N3CCCC3)CCCCC2)cc1	7.94 µM (active)
Oc1cccc[c]1[Hg][Cl]	8.91 µM (active)
CCC1(c2ccccc2)C(=O)NC(=O)NC1=O	inactive
c1csc(C2(N3CCCCC3)CCCCC2)c1	inactive
C=CCC1(C(C)CCC)C(=O)N=C(S)NC1=O (configuration not stated)	inactive
COc1ccc2c3c1O[C@H]1C(=O)CC[C@H]4[C@@H](C2)N(C)CC[C@]314	inactive
CN1C2CCC1CC(OC(c1ccccc1)c1ccc(Cl)cc1)C2 (configuration not stated)	10 µM (active)
C[C@]12CCC(=O)C[C@@H]1CC[C@@H]1[C@@H]2CC[C@]2(C)[C@@H](O)CC[C@@H]12	inactive
c1cc2c(c(NC3=NCCN3)c1)CCCC2	inactive
[O]=[Cr](=[O])([OH])[O][Cr](=[O])(=[O])[OH]	inactive
Clc1ccccc1Cl	inactive
C=CCN(C1=NCCN1)c1c(Cl)cccc1Cl	inactive
